HSV replic up: HSV replication enhancement. HSV replication augmentation in cells, fold increase. maximum fold increase. 0.005% of 220,000 active. AID 1956; in the data active = maximum fold increase above about 1.5; inconclusive = no clear call, values can overlap the other calls; tested in PC3 cells
KCC2 mod: KCC2 (human) Cl- transport modulation; KCC2 cells, thallium flux FluoZin-2 fluorescence; B-score of Tl+ flux slope (higher = more flux/activation; lower = inhibition) at 10 µM; 2.2% of 190,000 active;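 active = thallium flux slope and its plate-corrected score both differing from the plate sample mean at a set confidence after two filtering rounds, in either direction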;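 note: slope of fluorescence scaled to starting intensity during 10 to 20 s after thallium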
Arbovirus anti: antivirals against arbovirus infection | arbovirus infection cell-based antiviral screen | inhibition, % at 10 µM | 0.37% of 200,000 active; in the data active = inhibition above about 30%
ROMK mod: human ROMK K+ channel modulation, primary screen; P48048; Tet-inducible ROMK, thallium flux fluorescence; actives lie on both sides; B-score at 10 µM; 2% of 130,000 active; AID 1918;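 active = signal ratio slope over the read window, or its plate-corrected B-score, at least 3 SD from the plate mean, either direction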;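 note: B-score of the F/F0 ratio slope over 7 to 12 s after thallium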
Target sequence (P48048 whole entry, looked up): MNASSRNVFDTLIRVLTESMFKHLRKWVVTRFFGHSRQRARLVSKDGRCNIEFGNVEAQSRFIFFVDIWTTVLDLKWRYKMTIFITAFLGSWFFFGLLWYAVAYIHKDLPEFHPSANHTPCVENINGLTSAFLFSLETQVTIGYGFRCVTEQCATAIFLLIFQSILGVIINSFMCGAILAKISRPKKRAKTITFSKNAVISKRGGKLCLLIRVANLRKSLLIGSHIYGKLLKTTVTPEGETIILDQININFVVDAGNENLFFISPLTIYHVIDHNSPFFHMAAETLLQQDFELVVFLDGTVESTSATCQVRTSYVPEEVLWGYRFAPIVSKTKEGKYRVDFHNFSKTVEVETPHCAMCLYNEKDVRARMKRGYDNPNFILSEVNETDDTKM
Measles CPE: protection of cells from measles virus. 1.5% of 140,000 active. Measles virus-infected cells, CPE protection, absorbance. AID 841. protection (pct of control), % at 4 µM; in the data active = protection mostly above about 24%, no sharp cut-off; inactive = mostly below about 26%
Active calls of the source: *; i = inactive; ? = inconclusive; / = not tested or not shown. In the library only some 4% were active in any assay of this set; here they are far more common.

SMILES	HSV replic up	KCC2 mod	Arbovirus anti	ROMK mod	Measles CPE
CCOC(=O)Cc1csc(NC(=S)NC(=O)c2ccccc2Br)n1	i	50*	4	/	17
Cc1ccc(C(=O)c2ccc(C)cc2)cc1	i	-1.4	0	-0.12	/
COc1ccc(OC)c(C2C=C(C34CC5CC(CC(C5)C3)C4)NC(=S)N2)c1 (centres undefined)	i	1	-21	/	34*
CC(O)(CC(=O)O)CC(=O)O	i	/	/	/	/
O=C(CCn1c(=O)oc2ccccc21)Nc1nc2ccccc2s1	i	/	8	/	40*
Cc1cc(C)cc(OCC(=O)Nc2cccc(C(=O)O)c2)c1	i	-0.82	9	-0.012	89*
CC1(C)Cc2c(sc3nc(N/N=C/c4ccccc4)[nH]c(=O)c23)CO1	i	-0.19	-9	0.87	21*
COc1cccc(N(C(=O)Cn2nnc(-c3ccc(C)o3)n2)C(C(=O)NC(C)(C)C)c2cccs2)c1 (centres undefined)	i	0.6	1	1.1	6
CC(OC(=O)CCCc1nc2ccccc2s1)C(N)=O (centres undefined)	i	0.65	3	0.0057	29*
O=C(Nc1nnc(SCc2ccccc2Cl)s1)C1COc2ccccc2O1 (centres undefined)	i	0.95	41*	/	19
O=c1c2cccc3c2c(nn1CN1CCOCC1)-c1ccccc1-3	i	1.1	-18	/	59*
CCOC(=O)c1cnc2ccccc2c1NCCc1ccc(OC)c(OC)c1	i	-0.02	5	-2	4
NS(=O)(=O)c1ccc(-c2ccc(/C=N/NC(=O)c3ccccc3O)o2)cc1	i	-0.41	/	0.15	/
C=CCNC(=O)N1C2=NC(C(=O)OC)=C(C(=O)OC)[C@@H]3N(Cc4ccccc4)c4ccccc4[C@]23C[C@H]1C(=O)OC	i	/	/	/	/
O=C(C1=C[C@H](C2CCCCC2)C[C@H](OCCCCO)O1)N1CCN(Cc2ccccc2)CC1	i	-0.7	-12	/	/
COC(=O)C1=C(C)NC(=O)NC1c1ccc(OC(=O)c2ccco2)cc1 (centres undefined)	i	0.68	-2	0.031	/
Cc1noc(C)c1C(=O)OCC(=O)Nc1cc(Cl)ccc1Oc1ccccc1	i	/	47*	-1.1	2
CCCn1c(N)c(C(c2ccc(C(=O)OC)cc2)N2CCN(c3ccccc3)CC2)c(=O)[nH]c1=O (centres undefined)	i	-1.6	-4	/	42*
Cn1c(SCC(=O)NNC(=O)Cc2ccccc2)nc2ccccc2c1=O	i	0.32	10	-0.28	/
Cc1ccc(-c2csc(NC(=O)c3ccc4c(=O)n5c(nc4c3)CCCCC5)n2)cc1	i	-0.049	11	/	56*
O=C(Nc1scc(-c2ccccc2)c1C(=O)O)c1ccco1	i	0.054	42*	-0.21	26
O=C(CSc1cccc[n+]1[O-])c1cc(Cl)ccc1Cl	i	-0.31	2	0.14	/
COc1ccc2oc(=O)c(C(C)=O)cc2c1	i	-0.044	-4	/	42*
Cc1cc(C)cc(N2C(=O)C3CC=CCC3C2=O)c1 (centres undefined)	i	0.4	2	/	44*
COc1ccc(/C=N/NC(=O)CC2N=C(Cc3ccccc3)NNC2=O)cc1OC (centres undefined)	i	0.083	-8	-0.0027	28*
SMILES	HSV replic up	KCC2 mod	Arbovirus anti	ROMK mod	Measles CPE
Cc1occc1C(=O)NNC(=O)C1CCCCC1	i	0.12	15	-0.042	20
COCC(C)n1c(SCc2ccc(OC)c(F)c2)nc2ccccc2c1=O (centres undefined)	i	-0.97	14	0.98	/
CN(C)C(=O)COC(=O)c1ccccc1Nc1ccc(SC(F)F)cc1	i	-0.52	33*	/	18
O=P(CCCCCCCCCP(=O)(c1ccccc1)c1ccccc1)(c1ccccc1)c1ccccc1	i	-3*	-38	-4.7*	8
CC1=NCCN1CCNC(=O)Nc1ccc(F)cc1	i	1.2	/	/	/
Cc1nc2ncnn2c(C)c1CCC(=O)NCCc1ccccc1	i	-1	1	/	100*
CCN(CC)S(=O)(=O)c1ccc(Cl)c(C(=O)NC)c1	i	/	2	-0.23	45*
COc1ccc(-c2c(C#N)c(N)nc3c2CCCCCC3)cc1OC	i	0.66	-8	-0.35	42*
COc1ccc(C(=O)NCC(=O)OCC(=O)Nc2ccc(C)c(S(=O)(=O)N(C)C)c2)cc1OC	i	0.9	/	/	/
O=C(NNC(=O)c1ccccc1Br)c1ccccc1Cl	i	0.45	7	0.25	/
O=[N+]([O-])c1ccc(CSc2nnc(Cc3ccccc3)n2-c2ccc(F)cc2)cc1	i	-1.8	-8	-2	9
CCc1ccc(C(=O)N2CCC(c3nc4ccccc4s3)CC2)cc1	i	-0.31	-17	/	6
COC(=O)c1ccccc1NC(=O)COC(=O)C1CCCCC1	i	0.55	/	/	/
NC(=O)c1sc2nc3c(c(-c4cccs4)c2c1N)CCCCC3	i	0.54	24	/	61*
O=C(O)CSCC(=O)N1CCN(S(=O)(=O)c2cc(Cl)cc(Cl)c2)CC1	i	0.45	/	-0.062	/
COCCn1c(N)c(C(=S)NC(=O)c2cccs2)c(=O)[nH]c1=O	i	-0.015	/	1.3	/
CCCCNC(=S)N=Nc1c(O)n(Cc2ccccc2)c2ccccc12	i	8.8*	-17	/	15
CCN(CC)CCNC(=O)c1cc2c(=O)n(C)c3ccccc3c2n1C	i	/	14	/	41*
COc1ccc(F)cc1C(=O)C1CCCN(C(=O)CSc2ccccn2)C1 (centres undefined)	i	-2.1	35*	0.024	/
CCOc1ccc(CNC(=O)c2cc3oc4ccccc4c3n2C)cc1	i	-0.42	2	0.9	89*
CCn1c(COc2cccc3ccccc23)nnc1SCC(=O)OC1CCCCC1	i	/	34*	-2.4	28
COC(=O)Cc1c(O)ccn(Cc2ccc(F)cc2)c1=O	i	1.5	2	1*	32
COc1ccc(C2/C=C\CN(C(=O)c3ccccc3)[C@H](Cc3ccccc3)C(=O)N2Cc2ccc(F)cc2)cc1 (some centres undefined)	i	-0.49	/	/	/
CCOC(=O)c1c(-c2ccccc2)csc1/N=C/C1C(=O)CCCC1=O	i	-0.5	-3	/	53*
Cc1cccc(/C(N)=N/OC(=O)COc2ccc(Cl)c(C)c2)c1	/	-0.0028	0	0.0016	23*
SMILES	HSV replic up	KCC2 mod	Arbovirus anti	ROMK mod	Measles CPE
CC(=O)NC(Cc1cccc(F)c1)C(=O)NC1CCN(c2nnnn2-c2ccccc2)CC1 (centres undefined)	i	-0.68	16	-0.00032	/
Clc1cccc(OCCN2CCN(CCOc3cccc(Cl)c3)CC2)c1	i	0.42	5	-1.4	9
O=C(c1ccccc1)c1nc2ccccc2n(CCCn2c(=O)c(C(=O)c3ccccc3)nc3ccccc32)c1=O	i	1.1	2	/	12
O=C(Nc1nc2ccccc2s1)Nc1ccc([N+](=O)[O-])cc1Cl	i	/	/	/	/
N#Cc1c(-c2ccc(Cl)cc2)c2c([nH]c1=O)-c1ccccc1OC2	i	-0.71	/	0.56	/
CCc1nc2c(cnn2-c2ccc(Cl)cc2)c(=O)n1-c1ccc(OC)cc1	i	-1.4	0	/	56*
CC(CC(=O)Nc1cccnc1)c1ccccc1 (centres undefined)	i	0.63	3	0.62	/
Nc1ncnc2c1cnn2-c1ccccc1	i	1.2	13	1.5	6
